# Results taken from PubChem BioAssay.
# This is one part of the list. The source made the active and inactive calls. Rule as the data show it, unless noted: active = activity above about 50%; inactive = the rest.
# Experiments:
# [1] = target: 72 kDa type IV collagenase (Homo sapiens) (UniProt P08253); test: human MMP-2 inhibitors, single-point check – biochemical, fluorescence, single concentration, counter-screen for CSN deneddylation inhibitor project, confirmation (AID 720655;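 active = corrected plate-normalized z-score of 5 or more, or -5 or less, or inhibition of 15% or more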;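 also: plate controls were DMSO wells with enzyme for no effect and buffer wells lacking MMP-2 for full effect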); settings: recombinant MMP-2, FRET substrate fluorescence, 60 min; at 16.6 µM
# Prothrombin (Bos taurus) = Prothrombin (Bos taurus) (UniProt P00735); test: thrombin cleavage blockers, FP readout – biochemical, fluorescence polarization, single concentration, counter-screen for CSN deneddylation inhibitor project, confirmation (AID 720656;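 active = inhibition at or above a set limit, with a fluorescence interference ratio between 0.5 and a set maximum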); settings: bovine thrombin cleavage of Ub4-pepOG, at 16.6 µM, stronger effect = higher value
# [2] = target: Tumor necrosis factor receptor superfamily member 10B (Homo sapiens) (UniProt O14763); test: viability loss of caspase-8 NB7 cells with TRAIL – with/without TRAIL, luminescence panel, confirmation (AID 651596); settings: NB7 neuroblastoma + caspase-8, TRAIL sensitization, NB7 Caspase-8, with TRAIL, mean of runs, at 10 µM, stronger effect = higher value
# [3] = as above; settings: NB7 neuroblastoma + caspase-8, without TRAIL, NB7 Caspase-8, without TRAIL, mean of runs, at 10 µM
# [4] = target: Tumor necrosis factor receptor superfamily member 10B (Homo sapiens) (UniProt O14763); test: compound enhancement of TRAIL-induced cell killing – NB7 cells plus caspase-8, luminescence, panel, dose response (AID 652002); settings: NB7 neuroblastoma +caspase-8, TRAIL sensitization, luminescence viability, NB7+Caspase-8, with TRAIL, run 1; at 12.5 µM (top of the series)
# [5] = target: Tumor necrosis factor receptor superfamily member 10B (Homo sapiens) (UniProt O14763); test: as above; settings: NB7 neuroblastoma +caspase-8, TRAIL sensitization, luminescence viability, NB7+Caspase-8, with TRAIL, run 2; at 12.5 µM (top of the series)
# [6] = as above; settings: NB7 neuroblastoma +caspase-8, no TRAIL, compound-alone cytotoxicity counter-screen, luminescence viability, NB7+Caspase-8, run 1; at 12.5 µM (top of the series)
# [7] = as above; settings: NB7 neuroblastoma +caspase-8, no TRAIL, compound-alone cytotoxicity counter-screen, luminescence viability, NB7+Caspase-8, run 2; at 12.5 µM (top of the series)
# Sequence of Tumor necrosis factor receptor superfamily member 10B (Homo sapiens) (O14763 whole entry, looked up): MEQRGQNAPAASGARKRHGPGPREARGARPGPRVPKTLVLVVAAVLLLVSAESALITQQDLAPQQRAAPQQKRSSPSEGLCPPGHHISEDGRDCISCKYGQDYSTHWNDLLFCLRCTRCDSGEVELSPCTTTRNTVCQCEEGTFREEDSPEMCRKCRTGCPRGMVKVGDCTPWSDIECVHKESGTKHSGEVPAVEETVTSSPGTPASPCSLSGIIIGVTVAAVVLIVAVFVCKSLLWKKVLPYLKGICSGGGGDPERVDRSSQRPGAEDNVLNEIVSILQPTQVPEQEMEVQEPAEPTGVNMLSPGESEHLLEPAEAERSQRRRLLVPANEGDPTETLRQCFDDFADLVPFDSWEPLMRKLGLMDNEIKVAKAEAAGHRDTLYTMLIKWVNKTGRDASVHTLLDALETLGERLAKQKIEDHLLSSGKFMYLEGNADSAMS
# Sequence of 72 kDa type IV collagenase (Homo sapiens) (P08253 whole entry, looked up): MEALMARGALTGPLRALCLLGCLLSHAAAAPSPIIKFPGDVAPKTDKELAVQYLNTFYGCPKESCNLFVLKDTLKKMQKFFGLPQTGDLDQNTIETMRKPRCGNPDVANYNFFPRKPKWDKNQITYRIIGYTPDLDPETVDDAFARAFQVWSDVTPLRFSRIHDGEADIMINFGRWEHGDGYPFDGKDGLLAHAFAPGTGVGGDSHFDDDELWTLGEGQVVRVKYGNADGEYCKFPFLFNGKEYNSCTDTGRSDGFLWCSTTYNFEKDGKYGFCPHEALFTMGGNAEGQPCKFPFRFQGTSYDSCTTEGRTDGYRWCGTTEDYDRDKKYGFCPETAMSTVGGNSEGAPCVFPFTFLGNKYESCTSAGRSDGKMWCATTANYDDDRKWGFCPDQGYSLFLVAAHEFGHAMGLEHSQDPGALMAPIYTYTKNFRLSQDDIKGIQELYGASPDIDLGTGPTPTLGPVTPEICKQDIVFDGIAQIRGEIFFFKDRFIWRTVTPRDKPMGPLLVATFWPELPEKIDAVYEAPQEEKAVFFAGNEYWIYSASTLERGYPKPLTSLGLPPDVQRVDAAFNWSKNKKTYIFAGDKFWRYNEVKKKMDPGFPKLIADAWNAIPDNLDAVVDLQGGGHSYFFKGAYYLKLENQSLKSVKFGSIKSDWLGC
# Sequence of Prothrombin (Bos taurus) (P00735 whole entry, looked up): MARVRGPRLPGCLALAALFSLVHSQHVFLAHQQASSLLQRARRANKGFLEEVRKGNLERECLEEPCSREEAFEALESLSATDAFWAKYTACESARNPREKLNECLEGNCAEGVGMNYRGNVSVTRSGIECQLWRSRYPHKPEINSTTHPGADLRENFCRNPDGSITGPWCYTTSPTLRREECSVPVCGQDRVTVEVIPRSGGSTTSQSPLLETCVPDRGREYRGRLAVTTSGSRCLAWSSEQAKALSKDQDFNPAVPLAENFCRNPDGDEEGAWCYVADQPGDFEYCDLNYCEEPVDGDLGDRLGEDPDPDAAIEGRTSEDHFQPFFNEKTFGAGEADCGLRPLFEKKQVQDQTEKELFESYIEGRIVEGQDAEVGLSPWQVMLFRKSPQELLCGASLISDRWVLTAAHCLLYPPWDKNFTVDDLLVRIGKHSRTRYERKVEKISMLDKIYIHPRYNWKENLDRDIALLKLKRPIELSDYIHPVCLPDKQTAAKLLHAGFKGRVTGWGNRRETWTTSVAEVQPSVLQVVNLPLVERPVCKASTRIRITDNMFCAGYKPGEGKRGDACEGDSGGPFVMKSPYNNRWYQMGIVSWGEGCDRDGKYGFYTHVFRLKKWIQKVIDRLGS
smiles,measurement,setting,value
COc1ccc(N2C(=O)/C(=C/c3ccco3)C(=O)NC2=S)cc1,inhibition,[1],38.2% (active)
same,inhibition,Prothrombin (Bos taurus),24.5% (active)
CC1=CC2OC3CC4OC(=O)C=CC=CC(=O)OCCC(C)C(O)C(=O)OCC2(CC1O)C4(C)C31CO1 (centres undefined),activity,[2],92.9%
same,activity,[3],96.9%
CN(C)C(=O)Oc1ccc(-c2cn3cc(Cl)ccc3n2)cc1,activity,[2],80%
same,activity,[3],85.6%
CC1CCOC(=O)C=CC=CC(=O)OC2CC3OC4C5OC5(C)C(O)CC4(COC(=O)C1O)C2(C)C31CO1 (centres undefined),activity,[2],93.7%
same,activity,[3],97.2%
CC(C)CCn1c(=O)c(C(=O)Nc2ccccc2S(N)(=O)=O)c(O)c2ccccc21,activity,[2],55.4%
same,activity,[3],45.3%
same,"activity, % sensitization",[4],-2.11%
same,"activity, % sensitization",[5],-8.54%
same,"activity, % sensitization",[6],-27.8%
same,"activity, % sensitization",[7],-20%
CC[C@H](C)[C@@H]1NC(=O)CNC(=O)c2csc(n2)[C@H](C(C)(C)O)OC(=O)C(C)(C)[C@H](CCCC(C)(Cl)Cl)OC(=O)c2csc1n2,activity,[2],53.5%
same,activity,[3],78.6%
Clc1ccc(C[n+]2c(-c3ccccc3)cc(-c3ccccc3)cc2-c2ccccc2)cc1,activity,[2],79.1%
same,activity,[3],65.9%
C=CCn1c(O)c(C(CC)=NCc2cc(OC)cc(OC)c2)c(=O)[nH]c1=O,activity,[2],46.4%
same,activity,[3],37.5%
CC12CCC(O)CC1CCC1C2CCC2(C)C(C3=CC(=O)OC3)CCC12O (centres undefined),activity,[2],87.3%
same,activity,[3],91.6%
CCCCCN1C(=O)c2cc(OC)ccc2[C@@]2(C(=O)OCC)Cc3cc(Cl)ccc3[C@@H]12,activity,[2],87.2%
same,activity,[3],92.8%
